Compound activity from PubChem BioAssay.
TRHR ag: activates the human TRH receptor; TRHR cells, calcium flux fluo-8, FDSS agonist mode; P34981; activation, % at 2 µM; AID 493084; hit rate 0.18% among 360,000; also: 0% is about no effect
Target sequence (P34981 whole entry, looked up): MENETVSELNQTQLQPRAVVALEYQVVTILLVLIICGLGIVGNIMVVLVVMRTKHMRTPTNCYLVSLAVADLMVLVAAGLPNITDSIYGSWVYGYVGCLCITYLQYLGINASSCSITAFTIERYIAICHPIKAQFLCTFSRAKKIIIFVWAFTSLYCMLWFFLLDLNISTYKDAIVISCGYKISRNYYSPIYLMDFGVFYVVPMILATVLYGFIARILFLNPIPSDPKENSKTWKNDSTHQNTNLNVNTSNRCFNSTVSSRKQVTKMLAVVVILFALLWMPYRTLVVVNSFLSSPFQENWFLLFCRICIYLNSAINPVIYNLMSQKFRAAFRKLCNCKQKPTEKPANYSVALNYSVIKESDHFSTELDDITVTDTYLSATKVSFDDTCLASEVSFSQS
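Fluo-8-loaded TRHR cells; 10 s baseline, compound added, kinetic Ca2+ fluorescence read 1/s, agonist mode.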
D1 agonist: agonists of human D1 dopamine receptor | HEK293 T-REx D1 cells, calcium flux, agonist mode | activation, % at 2 µM | hit rate 1% among 360,000 | AID 504660; also: 0% is about no effect
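Tetracycline-induced HEK293 TREx D1 cells, force-coupled to calcium signalling, were dye-loaded with a no-wash calcium kit. Compound was pin-added after a 10 s baseline. Fluorescence was read kinetically at 1 cycle/s for 180 s, with calcium rises flagged as agonism.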
D1 PAM: enhances dopamine response at the human D1 receptor; P21728; hit rate 0.036% among 360,000; HEK293 TREx D1 cells, calcium flux, dopamine EC20 potentiation; AID 504651; potentiation, % at 10 µM; in the data active = potentiation above about 30%; also: 0% is about no effect
TRHR enhancer: TRH receptor (human) allosteric enhancement | P34981 | TRHR cells, fluo-8 calcium fluorescence, EC20 TRH enhancement | hit rate 0.66% among 360,000 | AID 493056 | enhancement, % at 2 µM; in the data active = enhancement above about 30%; also: 0% is about no effect
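TRHR-expressing cells loaded with fluo-8 calcium dye were read kinetically (ex 480/em 530) during compound addition, then stimulated with an EC20 of TRH (10 nM final). Enhancement of the Gq-mediated intracellular calcium response was scored.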
D1 antagonist: human D1 dopamine receptor antagonism; P21728; HEK293 TREx D1 cells, calcium flux, dopamine EC80; hits give low values; activity change, negative = inhibition, % at 10 µM; hit rate 3.2% among 360,000; AID 504652; in the data active = activity change below about -30%; also: % is scaled to controls: 0 for no effect and ±100 for the full control effect
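Using tetracycline-induced force-coupled D1 Hek293 cells and a calcium dye, signals were followed for 180 s after compound, then for 180 s after EC80 dopamine, to detect inhibitors.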
Starred values were filed as active, the others as inactive; · = no result shown. Shown are actives, neighbours in structure and some others; about 4.7% of the full set was active somewhere. Rule as the data show it, unless noted: active = activation above about 30%; inactive = the rest.

SMILES | TRHR ag | D1 agonist | D1 PAM | TRHR enhancer | D1 antagonist
Cc1n[nH]c(C)c1CN(C)C(=O)C1CCC(=O)N(CCc2cccc(F)c2)C1 (centres undefined) | 0.7 | 3.6 | 1.1 | 3.0 | -32.9*
CCSC1=NCCN1S(=O)(=O)c1ccc2ccccc2c1 | -0.7 | 0.6 | -2.6 | -7.2 | -30.5*
COC(=O)c1c(-c2ccc(Cl)cc2)noc1N1CCN(c2ccccc2OC)CC1 | 0.6 | 0.7 | -0.5 | 0.6 | -31.5*
COc1cccc(C2Nc3ccccc3-c3nnc(SCc4ccccc4)nc3O2)c1OC (centres undefined) | -1.3 | 13.4 | -1.2 | 5.9 | -17.3
CCc1nc(SCC(=O)N2CCCCCC2)c2c(=O)n(C)c(=O)n(C)c2n1 | 0.1 | 2.6 | 0.1 | 0.4 | -34.1*
COc1cccc2sc(N(CCCN(C)C)C(=O)COc3ccc(Cl)cc3)nc12 | 1.5 | 14.8 | -1.8 | -0.4 | -27.4
COc1cc(OC)c(C2C=C(c3ccc(C)cc3)Nc3c(C(=O)Nc4ccccc4)cnn32)cc1OC (centres undefined) | -0.3 | 2.7 | -5.8 | -4.5 | -45.2*
O=C(O)CCN(CCC(=O)O)c1ccccc1 | 0.5 | 1.5 | -3.7 | 4.6 | -92.7*
Cc1cc(C)n2nc(SCC(=O)Nc3ccc(S(=O)(=O)N(C)C)cc3)nc2n1 | -0.4 | 5.1 | -2.5 | 1.1 | -39.1*
CNC[C@H](NC[C@@H](NCCCc1ccccc1)c1ccccc1)[C@H](C)O | 0.2 | 3.1 | -2.0 | -0.8 | -10.5
COC(=O)c1ccc(C)c(NC(=O)c2nn(C)c(=O)c3ccccc23)c1 | -0.1 | 0.6 | -3.0 | -1.7 | -3.3
COc1ccccc1N/C=C/C(=C(C#N)C#N)N(C)C | -0.9 | 0.7 | -4.8 | -2.5 | -4.3
COc1cc(-c2nnc(SCC(=O)N3CCCc4ccccc43)o2)cc(OC)c1OC | -0.5 | 1.0 | 4.3 | 8.0 | -8.2
Cc1ccc(SC(C)C(=O)Nc2ccc(S(=O)(=O)N3CCOCC3)cc2)cc1 (centres undefined) | 4.1 | 45.5* | -2.2 | 0.3 | 4.6
COc1nc(C)ccc1-c1noc(-c2cccs2)n1 | -1.0 | 2.2 | 2.8 | -8.2 | -34.6*
CN(C(=O)c1ccc2c(Cl)c3c(nc2c1)CCC3)c1ccccc1F | 1.2 | 6.7 | 4.6 | -8.1 | 2.1
O=C(N/N=C/c1ccc(N2CCOCC2)cc1)c1ccc(O)cc1 | 1.3 | 2.0 | -5.2 | 6.9 | -54.6*
Cc1ccc(CSCCNS(=O)(=O)c2ccc(C)cc2)cc1 | 0.7 | 7.2 | -5.5 | 5.8 | -40.1*
Cc1sc2nc(-c3cccnc3)[nH]c(=O)c2c1-c1ccccc1 | -0.9 | 3.2 | -15.2 | -5.7 | -48.7*
CCOC(=O)N1CCN(c2c(Nc3cc(C)[nH]n3)c(=O)c2=O)CC1 | 0.2 | 2.7 | · | 34.7* | 23.8
Nc1ccc(Sc2cc(Cl)nc(N)n2)cc1 | 0.2 | 3.3 | 0.5 | 3.1 | 8.1
CC1CCCC(C)N1C(=O)COC(=O)CNC(=O)c1ccccc1F (centres undefined) | 0.8 | 0.1 | -8.0 | 3.1 | 6.2
O=C(NCCn1cc(SCc2ccccc2F)c2ccccc21)c1cccs1 | 0.7 | 1.7 | -6.0 | -6.2 | 5.2
CCOc1cc(CNCCO)cc(Br)c1OCc1ccccc1 | -0.1 | 8.2 | -6.9 | -2.7 | ·
COc1ccc(C(=O)NCc2ccncc2)cc1S(=O)(=O)N1CCOCC1 | -0.1 | 3.6 | · | -4.9 | -48.5*
SMILES | TRHR ag | D1 agonist | D1 PAM | TRHR enhancer | D1 antagonist
O=C1CN(C(=O)COC(=O)c2cccs2)c2ccccc2N1 | 0.0 | 3.1 | 9.4 | 12.2 | -30.3*
O=C(COC(=O)c1cc(-c2ccccc2)nc2ccccc12)Nc1ccc2c(c1)OCO2 | 0.1 | 2.2 | -3.0 | -3.9 | -41.9*
O=C(NN1C(=O)/C(=C/c2ccc(O)cc2)SC1=S)c1ccccc1O | -1.6 | 67.3* | -1.8 | 8.2 | -26.6
COC(=O)c1cccc(NC(=O)Nc2ccc(Cl)c(Cl)c2)c1 | 0.3 | 11.3 | -6.0 | 3.0 | -18.5
CSc1ccc(COC(=O)c2cc([N+](=O)[O-])ccc2N2CCOCC2)cc1 | 0.7 | 8.7 | -6.8 | 3.6 | -21.8
Cc1nn(-c2ccccc2)c2c1N(CCCC(=O)NCc1ccc(OC(C)C)cc1)C(=O)CS2 | -0.3 | -1.1 | -3.1 | 0.2 | -14.2
